Reference: PubChem BioAssay (NCI)
This is part of a sample that, as a whole, favours compounds with a hit. Of some 83,000 tested, about 20% had one in any assay.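 Cells were grown in 96-well plates and exposed to the test compound at a single concentration for 48 hours; results are reported as percent growth, with values below 10 considered active.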 Unmarked numbers belong to inactive results. The source made the active and inactive calls.

Tested on: TK-10 renal
Assay: NCI-60 one-dose screen, 48 h (100 = growth as untreated, 0 = no growth, -100 = all killed)
Conditions: 10 µM
Protocol: Growth inhibition of the TK-10 human tumor cell line is measured as a screen for anti-cancer activity. Cells are grown in 96 well plates and exposed to the test compound for 48 hours. Compounds are tested at a single concentration, which is 10^-5 M for most compounds. The reported endpoint is percent growth (GI% or GIPRCNT), where numbers from 0 - 100% represent growth inhibition, and numbers from -100% - 0 represent cell death. For example, a value of 40 represents 60% growth inhibition. A value of 0 means no net growth occurred over the course of the experiment. A value of -40 indicates 40% of cells at the beginning of the experiment died by the end of the experiment. A value of -100 means all cells are dead at the end of the experiment.
NCI-60 Human Tumor Cell Lines Screen was performed using the standard one-dose NCI protocol, which is described in more detail at https://dtp.cancer.gov/discovery_development/nci-60/default.htm.
Compounds with GIPRCNT values below 10 were considered active. Activity score was based on GIPRCNT using the following formula: […]
Score is 0 for GIPRCNT values of 100 or above, 50 for GIPRCNT values of 0, and 100 for GIPRCNT values of -100.

SMILES	growth
COc1ccc(/C=C/C(=O)Nc2ccc(-c3nc4ccc(OC)cc4s3)cc2)cc1	109%
Cc1ccc(NC(=O)Nc2nc3ccccc3s2)cc1NC(=O)Nc1nc2ccccc2s1	111%
O=C(CNC(=O)OCc1ccccc1)NCC(=O)Oc1ccc([N+](=O)[O-])cc1	90.3%
COc1cc(Cl)cc(-c2nn(-c3cccc(NC(=O)c4ccc(Cl)c(Cl)c4)c3)cc2-c2ccncc2)c1	104%
COc1ccc2c(c1)-c1c(c3cc(OC)ccc3n(CCN(C)C)c1=O)C2=O	-2.26% (active)
COc1ccc(Nc2cc(C)nc(NCCCNc3ccnc4cc(Cl)ccc34)n2)cc1	-83.9% (active)
COc1cc(/C=N/NC(=O)c2ccccc2Nc2cccc(C(F)(F)F)c2)cc(OC)c1OC	-18.2% (active)
O=C(NC(Cc1ccc(O)cc1)C(=O)N=Nc1c(O)[nH]c2ccccc12)c1ccccc1 (stereo not given)	97.7%
COc1ccc(C2=NN(C(=O)c3ccc(S(C)(=O)=O)cc3)C(c3ccc(OC)c(OC)c3)C2)c(OC)c1 (stereo not given)	116%
CCCCCCCCCCCCC1C/C=C\CCCC(=O)O1 (stereo not given)	113%
CC1CC(=O)OC(C)C1 (stereo not given)	104%
O=C1c2ccc3c4c(ccc(c24)C(=O)N1CCNCc1ccccc1)C(=O)N(CCNCc1ccccc1)C3=O	63.4%
Cc1ccc(C)c(C(O)(c2cc(C)ccc2C)C2(O)CCCCC2)c1	89.8%
CCc1ccc2c(c1)N(CCO)C1=C(C(=O)OC1)C2c1cc(OC)c(OC)c(OC)c1 (stereo not given)	57.9%
O=C1/C(=C\c2ccc(Cl)cc2)CN(C(=S)Nc2ccccc2)C/C1=C\c1ccc(Cl)cc1	-60.5% (active)
COc1ccc(-c2ccc(-c3ccc(C(=N)N)cn3)o2)cc1	117%
Cc1ccc(NC(=O)CSc2nc3ccccc3c(=O)n2CCc2ccccc2)c(C(=O)O)c1	117%
N=C1c2nc3n(c2C(=O)c2nc4n(c21)CCCC4)CCCC3	128%
CCC(=O)N1C/C(=C/c2ccc(Br)cc2)C(=O)/C(=C/c2ccc(Br)cc2)C1	-31.2% (active)
O=C(Nc1cccc(-n2cc(-c3ccncc3)c(-c3ccc(O)c(Cl)c3)n2)c1)Nc1cccc(C(F)(F)F)c1	-0.882% (active)

SMILES	growth
FC(F)(F)c1ccc2nc(-c3nc(-c4ccccc4)n4ccccc34)[nH]c2c1	94.2%
COc1ccccc1CNCCN1C(=O)c2ccc3c4c(ccc(c24)C1=O)C(=O)N(CCNCc1ccccc1OC)C3=O	-30.8% (active)
COc1ccc(N=C2C(=Nc3ccc(OC)cc3)N(c3ccc(N(C)C)cc3)C(=S)N2c2ccc(OC)cc2)cc1	95.1%
COc1cc(/C=C/C(=O)c2ccc(Cl)cc2)ccc1OS(=O)(=O)c1ccc(C)cc1	116%
CCOC(=O)C(CSC(c1ccccc1)(c1ccccc1)c1ccccc1)NC(=O)C(CSC(c1ccccc1)(c1ccccc1)c1ccccc1)NC(c1ccccc1)(c1ccccc1)c1ccccc1 (stereo not given)	118%
CC/C(=C(/c1ccc(OCCN(C)C)cc1)c1ccc(OC(=O)CCC(=O)c2c(C)[nH]c(/C=C3\N=C(c4ccc[nH]4)C=C3OC)c2C)cc1)c1ccccc1	21.7%
C/C(=N\Nc1nc2ccccc2s1)c1ccncn1	50.6%
c1ccc([I+]c2ccccc2)cc1	56.6%
c1ccc(CNc2ncnc3scc(-c4cccs4)c23)nc1	126%
CCOC(=O)CNC(=O)CCCCSc1ncnc2nc[nH]c12	158%
COc1ccc(/C(=C2\O[C@@H]([C@H]3COC(C)(C)O3)[C@H]3OC(C)(C)O[C@@H]23)c2cc(OC)c(OC)c(OC)c2)cc1O	109%
O=C(Nc1ccncc1)C(=O)c1cn(S(=O)(=O)c2ccc(F)cc2)c2ccccc12	79%
COc1cc(Cl)cc(-c2nn(-c3cccc(NC(=O)c4ccc(N5CCOCC5)c(C(F)(F)F)c4)c3)cc2-c2ccncc2)c1	90.6%
FC(F)(F)c1ccc(-c2cnc(-n3cc(COCCN4CCCCC4)nn3)nc2NC2CCCCCC2)cc1	-14% (active)
COc1ccc(-n2c(SCc3cc(OC)c(OC)c(OC)c3)nc3ccc(C)cc3c2=O)cc1	94.2%
CC/C(=C(/c1ccc(OCCN(C)C)cc1)c1ccc(OC(=O)CCCCC(=O)c2c(C)[nH]c(/C=C3\N=C(c4ccc[nH]4)C=C3OC)c2C)cc1)c1ccccc1	103%
CCC1(C(C)C)NC(=O)NC1=O (stereo not given)	113%
COc1cc(NC(=O)CCSc2nc3ccc(Cl)cc3c(=O)n2Cc2ccccc2)cc(OC)c1OC	109%
COc1ccc(C2=Nc3c(C)nn(-c4ccccc4)c3NC(c3ccc(Oc4ccnc5cc(Cl)ccc45)c(OC)c3)C2)cc1 (stereo not given)	129%
Fc1cc(C(F)(F)F)ccc1-c1cncnc1NC1CCCCCC1	113%
